Screening data (PubChem BioAssay)
An excerpt weighted towards active compounds, which were near 2.8% of everything screened.
SENP8 block-1 – inhibitors of human SENP8 protease. Q96LD8. recombinant SENP8, Nedd8 substrate fluorescence. inhibition, % at 20 µM. 360,000 compounds, 0.64% hits. AID 602440; in the data active means inhibition mostly above about 40%, no sharp cut-off; inactive means mostly below about 27%
Target sequence (Q96LD8 whole entry, looked up): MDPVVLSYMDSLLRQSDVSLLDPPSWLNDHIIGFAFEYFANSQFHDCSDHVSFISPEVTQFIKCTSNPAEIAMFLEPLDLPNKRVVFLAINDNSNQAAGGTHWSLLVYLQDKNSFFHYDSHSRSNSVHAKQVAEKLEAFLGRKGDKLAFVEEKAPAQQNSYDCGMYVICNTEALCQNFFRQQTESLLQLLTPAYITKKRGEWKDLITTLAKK
HSP90 inh – HSP90 refolding inhibition in rabbit reticulocyte lysate; 290,000 compounds, 0.91% hits; luciferase refolding luminescence, 3 h; inhibition, % at 5.6 µM;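 active means inhibition above the screen-wide mean plus 3 SD, computed separately per campaign, cut at about 16% in these data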;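 further: 0% = DMSO wells and 100% = 60 µM geldanamycin wells; inhibitors lower the luminescence because luciferase stays unfolded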
SENP7 inh – SENP7 protease inhibition | recombinant SENP7, Z-RLRGG-aminoluciferin luminescence, 40 min | Q9BQF6 | inhibition, % at 5 µM | AID 434973 | 330,000 compounds, 1.5% hits;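 active means inhibition above about 50% at the single test dose, limit read from the data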;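 further: plate controls were DMSO with enzyme for no effect and no enzyme buffer wells for full effect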
SENP8 block-2 – blocks the human protease SENP8 | 330,000 compounds, 1.2% hits | inhibition, % at 10 µM | purified SENP8, Z-RLRGG-aminoluciferin cleavage, luminescence | Q96LD8; in the data active means inhibition above about 50%
SENP6 inh – blocks the human protease SENP6; Q9GZR1; Recombinant SENP6 catalytic domain, aminoluciferin luminescence; inhibition, % at 10 µM; 330,000 compounds, 1.8% hits;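 active means inhibition above about 50% at the single tested dose, limit read from the data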;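 further: plate controls were DMSO wells with enzyme for no effect and DMSO wells lacking enzyme for full effect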
SENP8 conf – confirmation of human SENP8 protease inhibitors; shares compounds with SENP7 inh; Recombinant SENP8, Z-RLRGG-aminoluciferin luminescence, 60 min; inhibition, % at 12.5 µM; 6,200 compounds, 40% hits; AID 488912;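 active means mean inhibition across replicates above about 50%, limit read from the data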
SENP6 confirm – human SENP6 inhibition, confirmed; shares compounds with SENP7 inh; recombinant SENP6, Z-RLRGG-aminoluciferin luminescence; inhibition, % at 12.5 µM; 6,200 compounds, 58% hits; AID 488915
SENP7 conf – confirmation of human SENP7 protease inhibitors. shares compounds with SENP7 inh. recombinant SENP7, Z-RLRGG-aminoluciferin luminescence, 40 min. inhibition, % at 12.5 µM. 6,200 compounds, 69% hits. AID 488917
Casp3 SENP sel – selectivity test for SENP inhibitors: human caspase-3 inhibition. inhibition, % at 12.5 µM. AID 488918. shares compounds with SENP7 inh. purified caspase-3, Z-DEVD-aminoluciferin luminescence, 60 min. 6,200 compounds, 60% hits;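 active means mean inhibition above about 50%, limit read from the data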;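 further: plate controls were enzyme with DMSO for no effect and wells without caspase-3 for full effect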
Target sequence (P42574 28-227 limits assumed): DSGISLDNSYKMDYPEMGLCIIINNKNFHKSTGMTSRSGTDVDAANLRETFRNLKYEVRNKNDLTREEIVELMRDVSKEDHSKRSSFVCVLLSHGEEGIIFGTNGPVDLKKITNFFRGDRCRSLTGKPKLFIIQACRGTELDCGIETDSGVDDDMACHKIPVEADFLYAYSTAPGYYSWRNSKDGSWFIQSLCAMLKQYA
Luc interf – interferes with luciferase luminescence in SENP counter-screen | shares compounds with SENP7 inh | Pre-incubated SENP8/Z-RLRGG-aminoluciferin, luciferase luminescence interference | inhibition, % at 12.5 µM | 6,200 compounds, 39% hits | AID 488919;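 active means mean inhibition above about 50% when retested at one dose, limit read from the data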;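 further: plate controls were DMSO wells with completed reaction for no effect and substrate without enzyme for full effect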
An asterisk follows results filed as active; i = inactive; . = no result given.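 How the source made its calls, unless noted: active means mean inhibition above about 50% in the one-dose retest (limit read from the data); inactive means the rest.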

SMILES	SENP8 block-1	HSP90 inh	SENP7 inh	SENP8 block-2	SENP6 inh	SENP8 conf	SENP6 confirm	SENP7 conf	Casp3 SENP sel	Luc interf
CCOc1ccc2nc(N3CCCCCC3)sc2c1	1.9	2.3	61.9*	36.9	55.1*	51.1*	54.6*	83.6*	50.3*	57.2*
CCOc1ccccc1OCC(=O)Nc1ccc(N2CCOCC2)cc1N1CCOCC1	12.5	.	0.3	1.7	-3.5	.	.	.	.	.
CCOC(=O)C(=O)NNc1ccccc1C	1.6	-0.9	5.1	2.3	0.0	.	.	.	.	.
C/C(=N\NC(=O)c1ccccc1O)C1C(=O)c2ccccc2C1=O	36.1	-0.7	87.1*	92.5*	94.1*	97.9*	98.5*	101.5*	89.3*	74.1*
COc1ccc2nc(-c3ccccc3)[nH]c2c1	-295.4	15.1	94.8*	83.1*	95.1*	4.1	90.3*	99.2*	94.1*	89.1*
Nc1ccccc1Sc1nc2ccccc2[nH]1	-5.5	0.9	22.5	57.2*	61.2*	60.8*	57.7*	84.1*	85.7*	71.6*
Fc1ccccc1CSc1nnc(-c2ccccc2)o1	20.8	0.7	39.8	19.2	53.7*	27.0	29.7	63.2*	24.0	22.7
CCC(CC)C1C(C#N)=C(N)Oc2n[nH]c(C)c21 (stereo not given)	10.4	4.3	-3.0	-3.4	-11.6	.	.	.	.	.
CCCCn1c(SC(C)C(=O)NCC2CCCO2)nc2cc(C(=O)OC)ccc2c1=O (stereo not given)	-94.5	.	-4.0	1.7	-9.9	.	.	.	.	.
Cc1ccc(CS(=O)Cc2ccc(C(=O)N3CCN(c4ccccc4)CC3)o2)cc1 (stereo not given)	5.1	-5.2	3.3	1.3	-3.7	.	.	.	.	.
CCOC(=O)c1cccc(NC(=O)c2c(N)n(C)c(=O)[nH]c2=O)c1	.	.	-0.5	5.6	9.6	.	.	.	.	.
O=c1[nH]c(/C=C/c2ccccc2F)nc2ccccc12	i	12.7	96.4*	83.4*	91.7*	75.6*	78.9*	89.4*	90.9*	22.0
CNc1nc(OCC(F)(F)F)nc(OCC(F)(F)F)n1	-16.9	.	-0.1	5.9	-0.4	.	.	.	.	.
Cc1cnc2c(c1)C(=O)c1ccccc1-2	18.4	8.6	1.7	-4.4	-14.4	.	.	.	.	.
CCOC(=O)Cc1csc(NC(=O)c2cnc3sc(C)cn3c2=O)n1	-123.9	-3.9	9.7	-0.8	-4.9	.	.	.	.	.
CC1=NN(c2ccc([N+](=O)[O-])cc2)C(=O)/C1=C\N(C)C	42.6*	3.6	95.3*	93.1*	96.9*	95.6*	95.0*	101.8*	98.3*	95.5*
COc1ccc2c(CC(=O)N3CCc4ccccc43)coc2c1	-2.9	0.7	85.1*	71.7*	84.7*	81.0*	80.7*	93.2*	80.6*	61.4*
Fc1cccc(/C=N/Nc2ccccn2)c1	7.8	-3.9	74.0*	55.4*	42.8	51.1*	79.0*	95.3*	76.7*	35.2
COc1ccc(-n2nc3ccc(NS(C)(=O)=O)cc3n2)cc1Cl	i	-5.5	74.0*	51.2*	71.5*	-7.2	39.4	74.6*	55.2*	-1.8
CCN1CCN(c2ccc(S(=O)(=O)N3CCOCC3)cc2NC(=O)c2ccc(Cl)s2)CC1	-10.4	.	14.9	-5.0	-0.7	.	.	.	.	.
NC(=O)CC1Nc2cccc3cccc(c23)NC1=O (stereo not given)	-19.3	8.4	34.2	77.4*	90.6*	-2.1	6.1	6.4	1.0	-1.7
NS(=O)(=O)c1ccc(NC(=O)c2ccc3c(c2)OCO3)cc1	11.0	-2.3	3.2	1.0	-2.5	.	.	.	.	.
COc1ccc(OCc2ccc(C(=O)O)cc2)cc1	30.7	7.6	68.0*	51.1*	83.9*	81.3*	75.7*	94.4*	62.3*	78.0*
O=C(O)/C=C/c1cccc(NC(=O)c2ccc(Cl)cc2)c1	15.3	-3.1	59.4*	61.4*	74.3*	66.3*	63.0*	88.5*	84.1*	71.0*
CSCCC(NS(=O)(=O)c1ccccc1F)C(=O)NCc1cccs1 (stereo not given)	12.0	.	1.0	10.3	5.8	.	.	.	.	.
SMILES	SENP8 block-1	HSP90 inh	SENP7 inh	SENP8 block-2	SENP6 inh	SENP8 conf	SENP6 confirm	SENP7 conf	Casp3 SENP sel	Luc interf
CCN(CC)CCCNC(=O)c1c(O)c2c([nH]c1=O)CCCC2	8.7	5.5	59.3*	-0.3	-9.2	4.2	5.1	13.5	8.7	4.2
CC(C)=CC(=O)Nc1ccc2c(c1)OCO2	7.7	6.0	0.8	50.3*	63.5*	58.8*	58.9*	83.6*	86.1*	63.0*
CCOC(=O)c1cccc(NC(=O)c2ccc3c(c2)OCO3)c1	14.2	-1.7	44.6	24.3	59.8*	51.0*	46.9	74.4*	54.1*	37.8
COc1ccc(Cl)cc1S(=O)(=O)NC(C)C(=O)NCc1ccccn1 (stereo not given)	3.5	-0.1	-0.4	-7.1	-32.4	.	.	.	.	.
CC1Cc2cc(/C=C3/SC(=S)N(C)C3=O)ccc2O1 (stereo not given)	25.1	-0.2	62.5*	60.9*	74.2*	10.4	19.8	37.7	52.0*	-5.3
Fc1cccc(-c2cc3nc4c(c(NCc5ccco5)n3n2)CCCC4)c1	-281.2	-1.6	1.2	69.8*	85.1*	-0.2	13.7	19.1	30.7	46.1
C#Cc1cccc(NC(=O)c2ccc3c(c2)C(=O)N(Cc2cccnc2)C3=O)c1	15.7	10.8	75.2*	46.8	60.1*	5.5	46.0	87.6*	53.5*	55.6*
CC(CN1CCCCC1)OC(=O)C1c2ccccc2Oc2ccccc21 (stereo not given)	24.6	0.0	1.9	4.9	2.1	.	.	.	.	.
CCC(=O)Nc1cccc(C(=O)OCC(=O)c2ccccc2Cl)c1	4.9	-0.8	-2.4	-13.3	13.0	.	.	.	.	.
O=C(Nc1ccc(Cl)c(Cl)c1)c1ccccc1	8.3	.	80.0*	83.9*	89.5*	-25.6	78.7*	95.8*	56.8*	26.9
c1cn2cc(-c3ccc4c(c3)OCO4)nc2s1	13.7	7.3	63.8*	50.2*	72.6*	59.3*	56.4*	85.3*	79.0*	71.9*
Cc1c(C(=O)O)sc2nc(SCC(=O)Nc3ccc(S(=O)(=O)NCCCC(=O)O)cc3)[nH]c(=O)c12	-4.7	-2.3	1.8	-1.2	5.0	.	.	.	.	.
O=c1[nH]c2ccccc2nc1/C=C/c1ccc(Cl)cc1	-377.3	-3.1	72.2*	-0.6	-10.5	1.1	2.4	1.7	4.5	1.7
COc1ccc(NC(=O)c2ccc3c(c2)OCCO3)cc1OC	10.9	2.0	18.6	8.1	32.5	.	.	.	.	.
COc1ccccc1C(=O)Nc1nnc(-c2ccco2)s1	-328.9	4.1	-8.8	-5.9	-24.4	.	.	.	.	.
